Results from PubChem BioAssay (NCI).
The panel holds about 83,000 compounds, 20% with a hit somewhere; the sample as a whole holds those more often.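 The endpoint reported here, percent growth, reads 100 for growth as untreated, 0 for no net growth and -100 for all cells dead.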 Activity calls are given as the source filed them. Rule for the calls: active = growth percent below 10; inactive = the rest.

Columns and labels:
Assay in all cases: NCI-60 one-dose screen, 48 h (100 = growth as untreated, 0 = no growth, -100 = all killed)
Settings in all cases: 10 µM unless noted
[1] = test system: SK-MEL-2 melanoma
[2] = test system: EKVX NSCLC
[3] = test system: SN12C renal
[4] = test system: UO-31 renal
[5] = test system: TK-10 renal
[6] = test system: ACHN renal
[7] = test system: CAKI-1 renal
[8] = test system: A498 renal
[9] = test system: CCRF-CEM leukemia
[10] = test system: MOLT-4 leukemia
[11] = test system: SR leukemia
[12] = test system: RPMI-8226 leukemia
[13] = test system: OVCAR-5 ovarian
[14] = test system: OVCAR-4 ovarian
[15] = test system: SK-OV-3 ovarian
[16] = test system: IGROV1 ovarian
[17] = test system: OVCAR-3 ovarian
[18] = test system: HS 578T breast
[19] = test system: NCI/ADR-RES ovarian

Measured: growth

CCS(=O)(=O)c1ncnc2nc[nH]c12
inactive: [1] 100% | [2] 99.3% | [3] 94.5% | [4] 92.6% | [5] 98.2% | [6] 106% | [7] 99.6% | [8] 92.8% | [9] 93.3% | [10] 103% | [11] 97.8% | [12] 95.9% | [13] 98.1% | [14] 106% | [15] 95.2% | [16] 109% | [17] 111% | [18] 97.6% | [19] 104%

CCCCCCNC(=O)Oc1ccc(/C(=C(\C)c2ccc(Cl)cc2)c2ccc(OCCN(CC)CC)cc2)cc1
active: [11] -10.8%
inactive: [1] 95.6% | [2] 73.6% | [3] 76.2% | [4] 41.8% | [5] 85% | [6] 85.6% | [7] 89.9% | [8] 93.7% | [9] 54.6% | [10] 35.3% | [12] 51.6% | [13] 72.1% | [14] 60.5% | [15] 83.1% | [16] 55.2% | [17] 67.6% | [18] 67.5% | [19] 72.7%

c1cc(NCCc2ccncc2)nc(-n2cnc3ccccc32)c1
inactive: [1] 86.8% | [2] 102% | [3] 90.4% | [4] 74.9% | [5] 86.9% | [6] 65.4% | [7] 81.2% | [8] 69.3% | [9] 99.8% | [10] 86.4% | [11] 58.2% | [12] 68.5% | [13] 98% | [14] 96.7% | [15] 97.2% | [16] 73.1% | [17] 96.2% | [18] 98.2% | [19] 90.7%

CCCCOc1ccc(/C=N/NC(N)=S)cc1
inactive: [1] 85.1% | [2] 85.9% | [3] 67.5% | [4] 43.7% | [5] 77.3% | [6] 92.3% | [7] 83.7% | [8] 79.4% | [9] 37.4% | [10] 46% | [11] 84.7% | [12] 49.1% | [13] 93.1% | [14] 41.3% | [15] 92.1% | [16] 52.3% | [17] 63.2% | [18] 89.8% | [19] 85.5%

CCc1ccc(Oc2c(-c3ccc(OCc4ccc(Cl)cc4)cc3O)n[nH]c2C(F)(F)F)cc1
active: [4] -10.4% | [6] 5.7% | [10] -3.23% | [12] 1.99% | [17] 0.589%
inactive: [1] 11.4% | [2] 15.7% | [3] 15.3% | [5] 16.1% | [7] 29.6% | [8] 11.2% | [9] 11.7% | [11] 12.7% | [13] 85.9% | [14] 16.5% | [15] 27% | [16] 22% | [18] 27.9% | [19] 16.5%

Nc1ccccc1-c1cc2c(c3c1[nH]c1ccccc13)CCCCC2
inactive: [1] 92.5% | [2] 89.9% | [3] 99.7% | [4] 96.7% | [5] 101% | [6] 107% | [7] 114% | [8] 119% | [9] 93.1% | [10] 90.8% | [11] 94.2% | [12] 99.3% | [13] 108% | [14] 105% | [15] 115% | [16] 97% | [17] 102% | [18] 95.2% | [19] 94.8%

NS(=O)(=O)c1ccc(N=Nc2ccc(-c3nn4cc(-c5ccccc5)nc4s3)cc2)cc1
inactive: [1] 99.4% | [2] 96.7% | [3] 108% | [4] 89.4% | [5] 88.5% | [6] 99.8% | [7] 85.9% | [8] 97.5% | [9] 111% | [10] 105% | [11] 90.6% | [12] 105% | [13] 103% | [14] 99.7% | [15] 88.8% | [16] 117% | [17] 102% | [18] 94.2% | [19] 107%

CC(C)n1cnc2c(Nc3cccc(Cl)c3)nc(N[C@H]3CCCC[C@@H]3N)nc21
active: [10] 7.51%
inactive: [1] 78.3% | [2] 54.1% | [3] 50.6% | [4] 31.7% | [5] 67.4% | [6] 29.9% | [7] 49.5% | [8] 94.9% | [9] 66.6% | [11] 13.9% | [12] 19.8% | [13] 50.4% | [14] 55.4% | [15] 80.6% | [16] 29.4% | [17] 61.2% | [18] 66.7% | [19] 61.4%

c1ccc2cc(C[n+]3ccn(CCCCCCn4cc[n+](Cc5ccc6ccccc6c5)c4)c3)ccc2c1
inactive: [1] 36% | [2] 37.3% | [3] 34.9% | [4] 97.2% | [5] 83.1% | [6] 72.5% | [7] 95.4% | [8] 10% | [9] 84.2% | [10] 74.9% | [11] 69% | [12] 65.5% | [13] 60.4% | [14] 40.8% | [15] 55.6% | [16] 58.1% | [17] 62.4% | [18] 68.5% | [19] 100%

COc1cccc(Oc2ccccc2NC(=O)CNC(=O)c2cccc3ccccc23)c1
active: [8] -16.3% [5 µM] | [11] 5.26% [5 µM] | [17] -23.7% [5 µM]
inactive: [1] 30% [5 µM] | [2] 35.3% [5 µM] | [3] 31.4% [5 µM] | [4] 39.8% [5 µM] | [5] 58.5% [5 µM] | [6] 33.7% [5 µM] | [7] 23.8% [5 µM] | [9] 15.4% [5 µM] | [10] 12.3% [5 µM] | [12] 21.8% [5 µM] | [13] 41.8% [5 µM] | [14] 42.2% [5 µM] | [15] 42.2% [5 µM] | [16] 27.6% [5 µM] | [18] 24.7% [5 µM] | [19] 15.3% [5 µM]

COc1cccc(Cc2nn3cc(-c4ccccc4)nc3s2)c1
inactive: [1] 95.2% | [2] 94.1% | [3] 96.3% | [4] 74.6% | [5] 95.1% | [6] 96% | [7] 90.8% | [8] 99.5% | [9] 30.2% | [10] 30.1% | [11] 16.3% | [12] 33.7% | [13] 114% | [14] 98.4% | [15] 103% | [16] 86.4% | [17] 85.5% | [18] 106% | [19] 101%

Cc1nc2nc(SCC(=O)O)[nH]c2c(=O)[nH]1
inactive: [1] 96% | [2] 108% | [3] 100% | [4] 92.2% | [5] 101% | [6] 110% | [7] 99.2% | [8] 81.5% | [9] 97.2% | [10] 103% | [11] 115% | [12] 96.9% | [13] 104% | [14] 131% | [15] 103% | [16] 101% | [17] 115% | [18] 99% | [19] 105%

CCCCCCNC(=O)Oc1ccc(/C(=C(\C)c2ccc(Cl)cc2)c2ccc(OCCN3CCCCC3)cc2)cc1
inactive: [1] 86.4% | [2] 52.8% | [3] 55.9% | [4] 32.6% | [5] 89.6% | [6] 76.3% | [7] 63.8% | [8] 76.1% | [9] 34% | [10] 10.9% | [12] 17.7% | [13] 72% | [14] 36.7% | [15] 56.3% | [16] 54.8% | [17] 58.4% | [18] 65.2% | [19] 63.5%
active: [11] -22.4%

C=C1C(=O)O[C@H]2[C@H]1CC/C(COC(=O)NCCOCCOCC(=O)Nc1ccc(OC)c(C(N)=O)c1O)=C\CC[C@@]1(C)O[C@@H]21
inactive: [1] 72.5% | [2] 84.1% | [3] 66% | [4] 74.9% | [5] 45.5% | [6] 40.8% | [7] 82% | [8] 92.5% | [10] 17% | [12] 16% | [13] 90.9% | [14] 71% | [15] 109% | [16] 24.7% | [17] 45.8% | [18] 90.1% | [19] 94.6%
active: [9] -4.37% | [11] 7.91%

Cc1ccc(C(=O)N/N=C/c2cccc(Oc3ccccc3)c2)cn1
inactive: [1] 44.5% | [2] 77.4% | [3] 68.6% | [4] 13.9% | [5] 83.3% | [6] 85.9% | [7] 22.9% | [8] 57.6% | [9] 82.3% | [10] 40% | [11] 48.6% | [12] 89.5% | [13] 93.1% | [14] 86.7% | [15] 80% | [16] 24% | [17] 35.7% | [18] 50.8% | [19] 19.8%
